IL-1B inflam inh: blocks inflammasome-driven IL-1 beta release | THP-1 LPS/ATP IL-1B secretion, AlphaLISA, 16 h; stronger effect = lower value | activity change, % at 57.5 µM | hit rate 4.7% among 360,000; in the data active = activity change below about -50%; inconclusive = mostly about -30% to -49%
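Secreted IL-1B measured by AlphaLISA bead assay after 16 h compound exposure of THP-1 cells; compounds (final up to 57.5 uM) added 1 h before LPS (250 ng/mL) and ATP (1.25 mM) stimulation; lower signal means less secretion.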
TDP1 cell noCPT: qHTS for Inhibitors of human tyrosyl-DNA phosphodiesterase 1 (TDP1): qHTS in cells in absence of CPT; DT40 Tdp1-/- hTDP1 cells, no CPT, ATP luminescence, 48 h; Potency, µM (top dose mostly 46.2 µM), for the others: top-dose activity change, negative = growth inhibition, hits mostly inhibitors; hit rate 15% among 420,000; AID 686978, 2013; also: potency is read from the fitted curve at half-maximal effect; nearly all actives have a fitted effect of over 55% in size
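Seeded 400 DT40-hTDP1 cells/well (vehicle DMSO, no 20 nM CPT); pinned compounds; ≥48 hr at 37 °C; CellTiter-Glo luminescence as viability measure.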
HT1080 IDH1KD tx: toxicity to HT-1080 IDH1 knockdown cells (counter line). HT-1080 IDH1 knockdown viability, ATP luminescence, 48 h. Potency, µM (highest dose often 46.1 µM), for inactives: at the top dose activity, negative = toxicity, hits mostly cytotoxic. hit rate 2% among 360,000. AID 686971;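 also: potency is read from the fitted curve at half-maximal effect; 0% = DMSO wells and -100% = cell-free medium wells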
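Viability of IDH1-knockdown HT-1080 fibrosarcoma cells was assessed by CellTiter-Glo after 48 h at 37 °C with titrated compound; concentration-effect curves were classified by fit quality and response size.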
HT1080NT lethal: kills 2HG-producing HT-1080-NT fibrosarcoma cells | hit rate 1.6% among 360,000 | Potency, µM (titrated, usually from 46.1 µM), without a hit: top-dose activity, negative = less viability, actives largely listed as cytotoxic | HT-1080-NT fibrosarcoma viability, CellTiter-Glo ATP luminescence, 48 h | AID 686970;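 also: NT is the 2HG producing partner of a matched IDH1 knockdown line; potency is read from the fitted curve at half-maximal effect; 0% = DMSO-treated cells and -100% = media-only wells without cells; nearly all actives have a fitted effect of over 55% in size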
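Read-out is CellTiter-Glo luminescence after 10 minutes at room temperature, following 48 hours' compound treatment of HT-1080-NT cells (750 cells/well, RPMI, 5% FBS, 37 degrees C).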
DT40 TDP1 CPT: growth inhibition of DT40 Tdp1-/-;hTDP1 cells with camptothecin (screen for TDP1 inhibitors) | AID 686979 | hit rate 12% among 420,000 | chicken DT40 Tdp1-/-;hTDP1 cells + 20 nM CPT, ATP luminescence, 48 h | Potency, µM (highest dose often 46.2 µM), for inactives: at the top dose activity change, negative = growth inhibition, hits mostly inhibitors; also: potency is read from the fitted curve at half-maximal effect; nearly all actives have a fitted effect of over 55% in size
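Chicken DT40 Tdp1-/- cells complemented with human TDP1, 400 cells/well, exposed to compounds plus 20 nM camptothecin for at least 48 h at 37 C; viability read as ATP content by CellTiter-Glo luminescence.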
The depositor's hits bear a star; ? = inconclusive; nt = no result given; [ ] = another dose, or the depositor's remark. This is a sample that favours compounds with a hit; in the whole collection about 19% have one here. Unless noted, calls follow the shape of the dose curve; as a rule, active = well fitted curve in the direction sought with a large enough effect; inconclusive = small, poorly fitted or top-dose-only effect, or another doubt; inactive = no such curve, though single readings can be large; an effect the other way counts as inactive or inconclusive. Unless noted, % is scaled to controls: 0 for no effect and ±100 for the full control effect.

SMILES | IL-1B inflam inh | TDP1 cell noCPT | HT1080 IDH1KD tx | HT1080NT lethal | DT40 TDP1 CPT
Cc1c(NC(=O)c2cc(-n3cnnc3)ccc2Cl)cccc1-c1nc2ccccc2o1 | -11 | ? | 4% | 0% | -13%
CCCCn1nnc(NC(=S)NC(=O)c2ccc(OCC)c([N+](=O)[O-])c2)n1 | 6 | 21µM* | 6% | -2% | ?
O=C(CSc1nnc(-c2ccccc2Cl)o1)N1CCCc2ccccc21 | nt | 16µM* | nt | nt | ?
CC1Cc2ccccc2N1C(=O)CSc1nnc(-c2ccc(S(=O)(=O)N3CCOCC3)cc2)n1C (centres undefined) | 0 | ? | -3% | 0% | 16µM*
CCN(c1ccccc1)S(=O)(=O)c1ccc(C(=O)N(C)CCc2ccc(OC)c(OC)c2)cc1 | -18 | 21µM* | -1% | -14% | ?
NS(=O)(=O)Cc1noc2ccccc12 | 16 | 22% | 14% | -2% | -21%
O=C(NC(=O)c1c(F)cccc1F)Nc1cccc(Oc2ncc(Cl)cn2)c1 | 0 | 5.8µM* | 3% | -7% | ?
COc1ccccc1-c1c(NC(=O)C(C)C)n(C)c2ccccc2c1=O | 13 | -9% | 13% | 12% | ?
COC(=O)c1cc(C(=O)N2CCN(c3cccc(C)c3C)CC2)cc([N+](=O)[O-])c1 | 31 | 2.6µM* | 2.3µM* | 1.8µM* | 5.8µM*
CCc1ccc(-c2csc3ncn(CC(=O)N4CCOCC4)c(=O)c23)cc1 | ? | 2% | -8% | -11% | -2%
CCN(CC)c1nc2c(-c3cccc(Br)c3)nnn2c2ccccc12 | nt | -22% | nt | nt | -2%
COc1cc(NC(=O)C2CCN(S(=O)(=O)c3cccs3)CC2)cc(OC)c1 | -14 | ? | -11% | -1% | 18µM*
CC(OC(=O)c1ccc2c(c1)OCCO2)C(=O)c1ccccc1 (centres undefined) | -9 | -6% | 14% | 0% | 1%
COc1ccc(/C=N/N(C)C2=NS(=O)(=O)c3ccccc32)cc1 | -6 | -4% | -9% | 10% | 9%
C=C1Nc2ccccc2C(=O)N1c1ccc(C(=O)N2CCN(C(=O)c3ccco3)CC2)cc1 | nt | 1% | nt | nt | 10%
O=C1CCC(=O)N1CC(=O)N(c1ccccc1)c1ccccc1 | 17 | -2% | 9% | 8% | 3%
CCCn1cc(SCC(=O)Nc2ccc3c(c2)OCO3)c2ccccc21 | ? | ? | 3% | -13% | -29%
CC(C)C(=O)Nc1c(-c2cccs2)c(=O)c2ccccc2n1C | 4 | -7% | 7% | 3%[9.24 µM] | 0%
Cc1ccccc1S(=O)(=O)Nc1nc2ccccc2nc1N1CCOCC1 | 3 | 1% | 4% | 0% | 7%
Cc1ccc2c(c1)c(=O)c(C(=O)c1ccc3c(c1)OCO3)cn2Cc1cccc(F)c1 | nt | 16µM* | nt | nt | ?
CNC(=O)c1cccc(NC(=O)c2ccccc2OCc2ccccc2)c1 | 6 | ? | -30% | -20% | ?
CCN(CC)C(=O)CSc1nc2ccc(NC(=O)CSc3nnc(N)s3)cc2s1 | -13 | ? | -1% | 1% | ?
COc1ccc(C)cc1NC1=C(Cl)C(=O)N(C2CCCCC2)C1=O | 4 | 12µM* | 5% | -3% | ?
COCCNC(=O)c1cccc(OC2CCN(Cc3ccc(Cl)c(F)c3)CC2)c1 | -53* | ? | -12% | -24% | ?
Clc1ccc(CNCCCSc2ncccn2)cc1 | -16 | ? | ? | ? | -82%
SMILES | IL-1B inflam inh | TDP1 cell noCPT | HT1080 IDH1KD tx | HT1080NT lethal | DT40 TDP1 CPT
CCOC(=O)C1CCCN(c2ncnc3c2cnn3-c2cccc(C)c2)C1 (centres undefined) | 6 | -10% | 18% | 9% | -12%
Cc1ccc(-c2nc3ccccn3c2NCc2ccc3c(c2)OCO3)cc1 | ? | ? | ? | ? | 21µM*
CC(=O)Nc1cccc(Oc2nc(NCC3CC3)nc3ccsc23)c1 | 0 | 21µM* | -29% | -22% | 16µM*
COC(=O)c1c(-c2ccc(S(C)(=O)=O)cc2)sc2cc(OC)ccc12 | -20 | 21µM* | -19% | -2% | ?
O=C(Nc1cccc(Cl)c1)C(Cc1ccccc1)n1cccc1 (centres undefined) | nt | 18µM* | nt | nt | 23µM*
C/C(=C\C(=O)c1sccc1Cl)N(C)C | -20 | -17% | -3% | -2% | 0%
COC(=O)C1=C(CS(=O)(=O)c2ccccc2)NC(=O)NC1c1ccccc1 (centres undefined) | 10 | 7% | 26% | 30% | -1%
Cc1ccc(S(=O)(=O)Cc2ccc(C(=O)N3CCN(c4cccc(C)c4C)CC3)o2)cc1 | 66 | 2.6µM* | 3.7µM* | ? | 1.8µM*
COc1ccc([C@H]2CC(=O)C[C@@H](CCn3cc(Cc4ccccc4)nn3)O2)cc1 | 24 | -18% | 9% | 17% | -5%
CCOC1=C2[C@@H](CN(S(=O)(=O)c3ccc(C)cc3)[C@H]2c2ccccc2Cl)[C@H]2C(=O)N(C(C)(C)C)C(=O)[C@H]2C1 | -8 | ? | -8% | -2% | ?
Nc1ncn([C@H]2C[C@H](O)[C@@H](CO)O2)c(=O)n1 | 4 | 0.1µM* | 5% | 1% | 0.041µM*
CO[C@H]1C[C@@H]2CC[C@@H](C)[C@@](O)(O2)C(=O)C(=O)N2CCCC[C@H]2C(=O)O[C@H]([C@H](C)C[C@@H]2CC[C@@H](O)[C@H](OC)C2)CC(=O)[C@H](C)C=C(C)[C@@H](O)[C@@H](OC)C(=O)[C@H](C)C[C@H](C)/C=C/C=CC=C1C | nt | 0.0047µM* | nt | nt | 0.0024µM*
CC(C)C[C@@H]1CN(CCCC[C@H]2CNC(=O)C(=O)N2CCC2CCCCC2)C(=O)C(=O)N1CC1CCCCC1 | 65 | -30% | 3% | 2% | -19%
COc1ccc(Nc2nnc(SCC(=O)N(CC(C)C)C3CCS(=O)(=O)C3)s2)cc1 (centres undefined) | -20 | 18µM* | -8% | -18% | ?
COc1ccc(Sc2ccc(-c3nc4cnccn4c3NC3CCCCC3)cc2OC)cc1 | ? | 13µM* | 9% | 5% | 15µM*

Bioassay records deposited in PubChem by National Center for Advancing Translational Sciences (NCATS).
